# A selection: hits, their analogues and other compounds. The true share with any hit is near 21%.
# Cycloheximide cs: counter-screen hit for Shiga toxin inhibitors, cycloheximide; max response, %; cell reporter, cycloheximide protein synthesis inhibition counterscreen; 300,000 tested, 12% active; in the data active = max response mostly above about 13%, no sharp cut-off; inactive = mostly below about 14%; also: read at 38.3 µM for the half of the compounds with a filed dose; 0% is about no effect
# Shiga toxin inh: inhibitors of Shiga toxin in Vero cells; 290,000 tested, 9.2% active; Vero cells, Shiga toxin protein synthesis inhibition reporter; inhibition, % at 38.7 µM; in the data active = inhibition mostly above about 28%, no sharp cut-off; inactive = mostly below about 43%; also: 0% is about no effect
# Pf growth 96h: P. falciparum growth inhibition at 96 hour, primary screen for plastid delayed-death inhibitors. Potency, µM (highest dose often 28.7 µM), for the others: at the highest dose activity change, negative = inhibition, actives largely listed as inhibitors. 320,000 tested, 6.9% active. P. falciparum luciferase reporter growth, 96 h; also: potency is read from the fitted curve at half-maximal effect; % is scaled to controls: 0 for no effect and ±100 for the full control effect
#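 Readout is luminescence from an integrated firefly luciferase in P. falciparum. Red cells, 2% hematocrit and 0.05% parasitemia final, were cultured with compound through two parasite generations (96 hours) at 37 C, 5% CO2.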
# Pf growth 48h: P. falciparum growth inhibition at 48 hours (one generation) | P. falciparum luciferase growth in erythrocytes, 48 h | Potency, µM (titrated, usually from 28.7 µM), inactives show top-dose activity change, negative = inhibition, actives largely listed as inhibitors | 310,000 tested, 5.9% active; also: potency is read from the fitted curve at half-maximal effect; % is scaled to controls: 0 for no effect and ±100 for the full control effect
#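 Parasite viability was followed by luminescence of a genomically integrated firefly luciferase. Cultures held 0.1% parasitemia at 2% hematocrit (final), incubated under 5% CO2 at 37 C.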
# Active calls of the source: *; ? = inconclusive; nt = no result given; [ ] = remark or other dose. Unless noted, calls follow the shape of the dose curve; as a rule, active = well fitted inhibition curve with a large enough effect; inconclusive = small, poorly fitted or top-dose-only effect, or another doubt; inactive = no such curve, though single readings can be large or run the other way.
SMILES,Cycloheximide cs,Shiga toxin inh,Pf growth 96h,Pf growth 48h
O=CN1CCN(S(=O)(=O)c2ccc(S(=O)(=O)NC3CCCCC3)cc2)CC1,-1.8,-15.1,-7.0%,10.4%
C=CCOc1ccc(/C=N/NC(=O)c2c(C)nc3ccc(Cl)cn23)cc1,-1.4,-3.1,0.0%,?
CCCCC(=O)O[C@]1(C(=O)CO)[C@H](C)C[C@H]2[C@@H]3CCC4=CC(=O)C=C[C@]4(C)[C@@]3(F)[C@@H](O)C[C@@]21C,-6.5,-16.5,?,?
O=C(CN1C(=O)COc2ccccc21)N1CCOCC1,0.7,-4.2,9.6%,-1.8%
COc1cc(SC)ccc1C(=O)N1CCC(Cc2ccccc2)CC1,4.9,-8.3,nt,nt
Cc1ccccc1NC(=O)c1c2c(nc3ccccc13)CCC2,-4.2,-10.2,-20.7%,15.4%
O=C(NN(CC(O)COc1ccccc1)CC(O)COc1ccccc1)c1ccccc1 (stereo not drawn),-2.0,23.3,-19.0%,2.8%
O=C(OCCN1CCCCC1)c1cccc(Cl)c1,-0.2,-16.9,-10.4%,14.7%
C[C@@]12C(=O)Nc3cc(Cl)ccc3C(=O)N1[C@H]1c3cc(Br)ccc3OC[C@@H]1[C@@H]2c1ccccc1,nt,nt,9.28µM*,9.28µM*
N/C(=N\NC(=O)c1cccs1)c1cc2cc(Cl)ccc2oc1=O,36.0*,48.8*,46.2%,31.7%
CN(C(=O)c1ccc2c(c1)CCN2S(C)(=O)=O)c1ccccc1,-2.6,10.4,?,-7.2%
O=C(COC(=O)c1ccccc1-c1ccccc1[N+](=O)[O-])c1ccccc1,22.3*,20.0,?,?
COC(=O)c1cccc(NC(=O)Cn2nnc3ccccc32)c1,9.7,33.5,?,39.8%
CCc1ccc(NS(=O)(=O)c2ccc(C)c(C(=O)N3CCOCC3)c2)cc1,-1.2,-12.2,?,0.1%
Cc1cccc(C(=O)NC2CCN(C(=O)Nc3ccc(F)cc3)CC2)c1,-2.4,-2.4,-14.9%,-9.7%
Cc1ccc(-c2cc(C(=O)N/N=C/c3c[nH]c4ccccc34)n[nH]2)o1,16.8*,-0.6,3.7%,3.9%
CC(C)CC(=O)Nc1cccc(C(C)O)c1 (stereo not drawn),2.0,-7.1,32.6%,10.6%
COC(=O)c1sc2nc(-c3ccccc3)nc(N3CCN(C)CC3)c2c1C,0.8,-11.7,nt,3.7µM*
CC(=O)Nc1ccc(Nc2nnc(-c3ccc(O)cc3)c3ccccc23)cc1,-3.5,-4.3,22.6%,-9.0%
O=C(NC(=S)NCC1CCCO1)c1cccs1 (stereo not drawn),12.5*,25.6,-0.6%,-10.8%
N/C(Cc1nc(-c2ccc(F)cc2)cs1)=N\O,22.0*,43.4*,61.1%,122.8%
O=C(COC(=O)Cc1cccs1)NCc1ccc(F)cc1,-0.8,-2.7,1.5%,3.6%
COc1ccc(-c2csc(NC(=O)Cc3ccccc3)n2)cc1OC,20.5,15.6,-11.6%,?
CCOC(=O)c1cnc(SC)nc1N,16.8*,-3.2,-10.1%,nt
COc1ccc(Nc2ncnc3c2c(C)c(C)n3CCO)cc1,47.5*,72.5*,269.6%,130.6%
SMILES,Cycloheximide cs,Shiga toxin inh,Pf growth 96h,Pf growth 48h
O=C(c1ccc2[nH]c(=O)c(=O)[nH]c2c1)N1CCN(c2ccccc2)CC1,-7.7,11.3,-38.2%,7.0%
CCC(C)(C)n1nnnc1CN(Cc1ccc(Cl)cc1)Cc1ccco1,1.3,12.1,?,10.4µM*
COc1ccccc1/C=C1\SC(=S)N(CCC(=O)NCCc2ccc(O)cc2)C1=O,20.9*,9.5,?,?
N#Cc1cc2cc3c(cc2nc1SCC(=O)N1CCCC1)OCCO3,18.7,50.8*,-0.7%,63.1%
CCSc1nc2ccccc2n1CC(=O)OC,-1.0,13.6,0.6%[5.75 µM],2.3%
CC(Oc1cccc(Cl)c1)C(=O)Nc1ccc(N2CCOCC2)cc1N1CCOCC1 (stereo not drawn),nt,nt,?,6.57µM*
CS(=O)(=O)N(CC(=O)N1CCN(c2ccccc2F)CC1)c1cc(C(F)(F)F)ccc1Cl,1.4,-19.6,10.4µM*,nt
O=c1oc2ccccc2cc1-c1ccc(O)cc1,118.0*,68.9*,?,67.9%
Cc1ccc(OCC(=O)NNC(=O)C2CCCO2)c(C)c1 (stereo not drawn),21.3*,11.8,42.5%,?
CCOc1ccc(Nc2nc(N)c3ccccc3n2)cc1,0.3,11.5,?,?
CN(C)S(=O)(=O)c1cccc(C(=O)N=C2N=C3C=CC(Cl)=CN3Cc3ccccc32)c1,53.0*,130.2*,?,?
O=C(Nc1ccc(F)cc1)Oc1ccccc1N1CCOCC1,9.8,0.8,29.8%,0.0%
CCOC(=O)c1ccc(NC(=O)N2CCc3ccccc32)cc1,28.6*,58.4*,nt,64.0%
COc1cc(/C=C2/SC(=S)N(CC3CCCO3)C2=O)ccc1O (stereo not drawn),20.7*,41.2*,?,2.2%
COc1cc(OC)cc(-c2nnc(SCc3ccc(C(=O)O)cc3)o2)c1,-1.3,-3.0,-6.3%,-22.4%
COc1ccc(CNC(=O)[C@H](C)N2C(=O)N3CCc4c([nH]c5ccccc45)[C@@]3(C)C2=O)cc1OC,-2.5,-11.5,8.28µM*,?
O=C1COc2ccc(C(=O)COC(=O)Cc3ccsc3)cc2N1,11.0*,20.8,5.2%,-1.7%
CCN(CC)CCNC(=O)C1c2ccccc2Oc2ccccc21,-1.7,-4.7,-50.1%,16.1%
COC(=O)c1ccc(N=NNc2cccc(Br)c2)cc1,63.4*,74.3*,?,244.2%
O=S(=O)(/N=C(/Nc1cccc2ccccc12)c1ccccc1)c1cccs1,3.9,-2.9,11.7µM*,?
CCOC(=O)c1ccc(NC(=O)c2c(NC(=O)CCC(=O)O)sc3c2CCCCC3)cc1,17.0*,22.9,117.9%,?
COc1ccc(-n2ncc3c2CC(C)(C)CC3NC(=O)c2ccc(OC)o2)cc1 (stereo not drawn),-2.2,2.8,-1.7%,-14.0%
CCCN(CCC)CC(O)COc1ccc2c(c1)OCO2 (stereo not drawn),0.7,-13.5,?,-24.8%
Cc1cc(C)nc(SCC(=O)OCC(=O)Nc2nc3ccccc3s2)n1,22.2*,13.6*,-6.6%,15.0%
O=C(c1ccc2c(c1)OCO2)N(CC1CCCO1)C1(C(=O)NC2CCCC2)CCCCC1 (stereo not drawn),-1.4,-7.4,?,11.7µM*
SMILES,Cycloheximide cs,Shiga toxin inh,Pf growth 96h,Pf growth 48h
COc1ccc(/C=N/NC(=S)Nc2ccccc2)cc1COc1cccc(C)c1C,8.0,31.1*,?,-5.0%
O=C1CC(c2cccc(Cl)c2)CC(O)=C1C=Nc1cccc(Cl)c1 (stereo not drawn),-1.3,4.0,72.7%,14.2%
COc1ccc(-c2csc(/C(C#N)=C\c3cccc([N+](=O)[O-])c3)n2)cc1,0.5,-8.1,20.0%,23.7%
Cn1c(=O)n(Cc2ccccc2)c(=O)c2c1nc1n2CCN1Cc1ccco1,-4.0,-2.6,?,-21.3%
O=C1NCCCC1C(=O)N1CCCCC1 (stereo not drawn),1.3,-9.0,42.0%,-0.1%
CCCCCCSc1cc(-c2nc3cnccn3c2NCc2ccccc2)ccc1OC,nt,nt,5.86µM*,7.38µM*
CCOC(=O)C1(Cc2ccc(Cl)cc2)CCN(C(C)Cc2ccc(O)c(OC)c2)CC1 (stereo not drawn),-3.3,1.5,?,?
N#Cc1cccc(NC(=O)CN2C(=O)NC(Cc3ccccc3)C2=O)c1 (stereo not drawn),-2.8,-7.4,56.7%,39.2%

# Assay outcomes deposited in PubChem BioAssay by National Center for Advancing Translational Sciences (NCATS).
